Here are results for 38 compounds from PubChem BioAssay (NCATS).

Results filed as inconclusive are left out. A call without a number means that no potency is given here. A number with no mark means an inactive call. Active and inactive are the calls of the source. Unless noted, calls come from the whole dose curve.

Test [1] can be described thus: Primary qHTS for Huh7 cytotoxicity: counterscreen for inhibitors of MERS-S pseudotyped particle cell entry (AID 1479147). Conditions: outcome: dose series up to 57.1 µM unless noted. In general terms: Quantitative high-throughput screening tests each substance at several concentrations.
Test [2] is described as follows: Primary qHTS for inhibitors of MERS-S pseudo-typed particle cell entry (AID 1479149). Note: nearly all actives have a fitted effect of over 60% in size. To be noted: outcome: dose series up to 57.1 µM unless noted.
The nature of test [3]: Primary qHTS for Vero E6 cytotoxicity: counterscreen for inhibitors of SARS-S pseudo-typed particle cell entry (AID 1479150). Note: potency is the fitted concentration of half-maximal effect.
Test [4] addresses Calcium and integrin-binding protein 1 (Homo sapiens) (UniProt Q99828). In words: Primary qHTS for Identification of Calcium Integrin Binding Protein 1 (CIB1) Competitor (AID 1508620; active = well fitted curve in the direction sought with a large enough effect; an effect the other way counts as inactive or inconclusive;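 note: GST tagged CIB1 binding a fluorescein labelled alphaIIb integrin peptide tracer; top concentration of the series differs between compounds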). The method in brief: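 Fluorescence polarization competition: CIB1-GST (1 uM final) preincubated with compound 15 min at room temperature, then FITC-labeled alphaIIb peptide (100 nM final) added for another 15 min. Polarization read at Ex 480/Em 540.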

A short description of test [5]: Confirmatory qHTS for VERO E6 Cytotoxicity Assay: Counterscreen for SARS-CoV-2 CPE Assay (AID 1508605). Note: series mostly up to about 20 µM; nearly all actives have a fitted effect of over 60% in size.
The nature of test [6]: Confirmatory qHTS for activators (rescue) of SARS-CoV-2 Cytopathic Effect (CPE) (AID 1508606). Note: nearly all actives have a fitted effect of over 70% in size.
Test [7] has as its target Calcium and integrin-binding protein 1 (Homo sapiens) (UniProt Q99828). Nature of the test: Validation qHTS for Identification of Calcium Integrin Binding protein 1 (CIB1) Competitor (AID 1508618; active = well fitted curve in the direction sought with a large enough effect; an effect the other way counts as inactive or inconclusive). An outline of the steps: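 Displacement of FITC-alphaIIb peptide (100 nM) from CIB1-GST (1 uM) is monitored by polarization in quantitative HTS format; buffer carries 5 mM CaCl2 and 125 mM NaCl at pH 7.4, incubations are at room temperature.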

A short description of test [8]: Counterscreen qHTS for small molecule stabilizers of the endoplasmic reticulum resident proteome: GLuc-NoTag assay (AID 1508627; active = well fitted curve in the direction sought with a large enough effect; an effect the other way counts as inactive or inconclusive;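 note: SH-SY5Y cells given compound then 100 nM thapsigargin to empty ER calcium; series mostly up to about 76 µM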). An outline of the steps:
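SH-SY5Y cells stably expressing constitutively secreted GLuc (no SERCaMP tag) were pre-incubated 5 h, treated with compound for 19 h, then 100 nM thapsigargin for 4 h at 37C; medium GLuc read by coelenterazine luminescence.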

Calcium and integrin-binding protein 1 (Homo sapiens), sequence (Q99828 whole entry, looked up): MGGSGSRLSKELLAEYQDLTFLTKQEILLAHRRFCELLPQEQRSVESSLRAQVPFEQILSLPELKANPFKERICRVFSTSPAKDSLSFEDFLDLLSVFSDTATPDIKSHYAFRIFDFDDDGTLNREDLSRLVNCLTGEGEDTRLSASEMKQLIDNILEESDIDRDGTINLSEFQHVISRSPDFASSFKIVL

Turning to `CCNCC(O)c1cccc(O)c1` (stereo not drawn), the outcome in test [1] and in test [2] was inactive. Also, the Potency entry in test [3] is “inactive”.

`C=C1[C@@H]2CC[C@@]3(C)[C@H](c4ccoc4)OC(=O)C[C@]13O[C@H]1CC(=O)C(C)(C)[C@H](C(OC(C)=O)C(=O)OC)[C@]12C` (stereo partly drawn): in test [4], the Potency entry was “inactive”.

As to `O=C(N1CCOCC1)N1CCN(c2ccc(Cl)cc2)CC1`, in test [4], the Potency entry is “inactive”.

With `ClC1C(Cl)C(Cl)C(Cl)C(Cl)C1Cl` (stereo not drawn), the call in test [1] and in test [2] was inactive. Further, the Potency entry in test [3] is “inactive”.

For `O=C1C2CC=CCC2C(=O)N1SC(Cl)(Cl)Cl` (stereo not drawn), the Potency in test [3] was 20 µM (active).

Consider `CCC1(CC)C(=O)NC(=O)N(C)C1=O`, for which the compound was called inactive in test [1] and in test [2]. In addition, the Potency entry in test [3] is “inactive”.

For the compound `C/C=C(\C)C(=O)O[C@H]1[C@H](OC(C)=O)[C@]2(CO)[C@H](O)[C@H](O)[C@]3(C)C(=CCC4[C@@]5(C)CC[C@H](O[C@@H]6O[C@H](C(=O)O)[C@@H](O)[C@H](O[C@@H]7OC[C@H](O)[C@H](O[C@@H]8OC[C@H](O)[C@H](O)[C@H]8O)[C@H]7O)[C@H]6O[C@@H]6O[C@H](CO)[C@@H](O)[C@H](O)[C@H]6O)C(C)(C)C5CC[C@]43C)[C@@H]2CC1(C)C` (stereo partly drawn), the activity change, negative = inhibition in test [4] is 1% [at 12.4 µM].

Regarding `C/C=C(\C)C(=O)OC1CC2C(CC=C3CC(OC4CC(OC)C(OC5CC(OC)C(OC6OC(C)C(OC7OC(CO)C(O)C(O)C7O)C(OC)C6O)C(C)O5)C(C)O4)CCC32C)C2(O)CCC(C(C)=O)C12C` (stereo not drawn), the Potency entry in test [4] is “inactive”.

For the compound `CN1[C@@H]2CC[C@H]1CC(OC(=O)C1C=Nc3ccccc31)C2` (stereo partly drawn), the Potency entry in test [4] is “inactive”.

`CN1C(=O)N(c2ccc(C#N)c(C(F)(F)F)c2)C(=O)[C@]1(CO)c1ccccc1`: the Potency entry in test [4] was “inactive”.

With `CC[C@H]1CN2CC[C@H]1C[C@H]2[C@H](O)c1ccnc2ccc(OC)cc12`, the Potency result in test [4] was “inactive”.

For `C[C@]12CCC(=O)C=C1C=C[C@@H]1[C@@H]2CC[C@@]2(C)[C@H]1CC[C@@]2(O)CCC(=O)O`, the call in test [1] and in test [2] was inactive. In addition, the Potency result in test [3] was “inactive”.

On to `Oc1ccc2c3c1O[C@H]1[C@@H](O)CC[C@@]4(O)[C@@H](C2)N(CC2CCC2)CC[C@]314`, for which the outcome in test [1] and in test [2] was inactive. Further, in test [3], the Potency result was “inactive”.

In the case of `CCN1C[C@]2(OC(=O)c3ccccc3NC(C)=O)CC[C@H](OC)[C@@]34[C@@H]2C[C@@H]([C@@H]13)[C@@]1(O)C[C@H](OC)[C@H]2C[C@@H]4[C@]1(O)[C@H]2OC`, the Potency result in test [4] was “inactive”.

Take `N#C[C@@H](O[C@@H]1O[C@H](CO[C@@H]2O[C@H](CO)[C@@H](O)[C@H](O)[C@H]2O)[C@@H](O)[C@H](O)[C@H]1O)c1ccccc1`: the Potency entry in test [4] was “inactive”.

In the case of `COc1c(C(C)C)cc2c(c1O)[C@@]1(C(=O)O)CCCC(C)(C)C1CC2` (stereo partly drawn), in test [4], the Potency entry is “inactive”.

Regarding `CC1=C2C(=O)C3[C@@H](CC=C4C[C@@H](O)CC[C@@]43C)[C@@H]2CC[C@]12O[C@@H]1C[C@H](C)CN[C@H]1[C@H]2C` (stereo partly drawn), the Potency entry in test [4] was “inactive”.

As for `C[C@]12CC[C@H](OS(=O)(=O)O)CC1=CC[C@@H]1[C@@H]2CC[C@]2(C)C(=O)CC[C@@H]12`, the compound was called inactive in test [1] and in test [2]. Besides, the Potency entry in test [3] was “inactive”.

Take `C=C(CO)C(=O)O[C@H]1C/C(C)=C/CC/C(CO)=C/[C@H]2OC(=O)C(=C)[C@H]12`: in test [4], the Potency result was “inactive”.

Turning to `CCCN1CCO[C@H]2c3cc(O)ccc3OC[C@@H]21`, the Potency entry in test [4] was “inactive”.

In the case of `FC(F)OC(F)(F)C(F)Cl` (stereo not drawn), the outcome in test [1] and in test [2] was inactive. Moreover, the Potency entry in test [3] was “inactive”.

Turning to `CCCC(=O)OC(C(Cl)(Cl)Cl)P(=O)(OC)OC` (stereo not drawn), the result in test [1] was inactive. In test [2], the outcome is “inactive [at 114 µM]”. In addition, the Potency entry in test [3] is “inactive”.

On to `C=C[C@H]1CN2CC[C@H]1C[C@@H]2[C@@H](O)c1ccnc2ccccc12`, for which the Potency entry in test [4] was “inactive”.

For the compound `CCN(CC)C(=O)N[C@H]1C[C@@H]2c3cccc4[nH]cc(c34)C[C@H]2N(C)C1`, the compound was classed as inactive in test [1] and in test [2]. The Potency result in test [3] was “inactive”.

For `CC[C@H]1CN2CC[C@H]1C[C@@H]2[C@@H](O)c1ccnc2ccc(OC)cc12`, the outcome in test [1], in test [5] and in test [6] was inactive. Further, the Potency entry in test [3] and in test [4] was “inactive” in each case.

For the compound `O=C1OC2(c3cc(Br)c(O)cc3Oc3c2cc(Br)c(O)[c]3[Hg])c2ccccc21` (stereo not drawn), the outcome in test [2] was inactive.

On to `COC([CH2][Hg])CNC(=O)c1ccccc1OCC(=O)O` (stereo not drawn), for which the Potency in test [3] was 3.55 µM (active).

Consider `CN1CCC[C@@H]1Cc1c[nH]c2ccc(Nc3ncccc3[N+](=O)[O-])cc12`, for which the Potency entry in test [7] and in test [4] was “inactive” throughout.

`Cc1ccccc1-n1c(CF)nc2ccc(N)cc2c1=O`: the call in test [1] and in test [2] was inactive. Moreover, the Potency result in test [3] was “inactive”.

Regarding `CN1C(=O)c2ccccc2NC(=O)C1Cc1ccccc1` (stereo not drawn), in test [4], the Potency entry was “inactive”.

As for `COC1C(O)C(OC2CCC3(C=O)C(CCC4C3CCC3(C)C(C5=CC(=O)OC5)CCC43O)C2)OC(C)C1OC1OC(CO)C(O)C(O)C1O` (stereo not drawn), in test [4], the Potency entry was “inactive”.

For `COC(=O)C1(C)CCC(=O)C2(C)c3c(O)cc(C(C)C)cc3C(O)C(OC(C)=O)C12` (stereo not drawn), the Potency entry in test [4] is “inactive”.

With `CCN1C[C@]2(COC)[C@H](O)C[C@H](OC)[C@]34[C@@H]5C[C@]6(O)[C@H](OC(=O)c7ccccc7)[C@@H]5[C@@](O)([C@H]([C@H](OC)[C@H]23)[C@@H]14)[C@@H](O)[C@@H]6OC`, the Potency entry in test [4] was “inactive”.

In the case of `Clc1ccc(OCC2=NCCN2)cc1Cl`, the Potency result in test [4] was “inactive”.

For the compound `C[C@H]1C(=O)O[C@H]2[C@H](O)[C@]34C5OC(=O)[C@]3(O[C@@H]3OC(=O)[C@H](O)C34[C@H](C(C)(C)C)[C@H]5O)C12O` (stereo partly drawn), in test [4], the Potency result is “inactive”.

For `CN1[C@H]2C[C@H](OC(=O)[C@H](CO)c3ccccc3)C[C@@H]1[C@@H](O)C2`, the Potency entry in test [4] was “inactive”.

For `Cc1cc(C)cc(C(=O)OC2C[C@H]3CC[C@@H](C2)N3C)c1` (stereo partly drawn), the compound was classed as inactive in test [8].

As for `O[C@H]1[C@H]2[C@H](O)CCCN2C[C@H]1O`, the compound was called inactive in test [8].
